Rows were chosen to be rich in hits. Some 3.2% of all compounds tested hit in one or more screens of this group.
Rv3671c inh = Rv3671c (M. tuberculosis) protease inhibition | P9WHR9 | inhibition, % at 5.96 µM | 320,000 compounds, 0.048% hits; in the data active = inhibition above about 38%;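 also: extracellular domain of Rv3671c used as enzyme; 0% = enzyme with DMSO and 100% = no enzyme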
Target sequence (P9WHR9 whole entry, looked up, the tested form may be a part): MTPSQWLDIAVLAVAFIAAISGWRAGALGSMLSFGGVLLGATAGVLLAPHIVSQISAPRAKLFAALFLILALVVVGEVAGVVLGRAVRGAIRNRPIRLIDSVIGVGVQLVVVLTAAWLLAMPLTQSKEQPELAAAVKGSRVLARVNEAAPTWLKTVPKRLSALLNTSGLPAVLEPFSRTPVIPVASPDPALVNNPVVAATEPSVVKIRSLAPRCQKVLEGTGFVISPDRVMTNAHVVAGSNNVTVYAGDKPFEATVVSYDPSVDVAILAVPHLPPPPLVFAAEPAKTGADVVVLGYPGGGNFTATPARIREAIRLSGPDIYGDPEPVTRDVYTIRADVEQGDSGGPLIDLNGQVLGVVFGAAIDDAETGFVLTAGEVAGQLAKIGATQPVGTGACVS
FBA Mtb inh = inhibitors of M. tuberculosis fructose-bisphosphate aldolase | purified M. tuberculosis FBA, fluorescence read-out | 360,000 compounds, 2.3% hits | inhibition, % at 1 µM;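 also: 0% = vehicle and 100% = reference inhibitor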
GDH-TPI counter-1 = counter-screen for M. tuberculosis FBA inhibitors: GDH-TPI coupled enzymes | GDH-TPI coupled enzyme counterscreen, NADH absorbance | inhibition, % at 4.8 µM | 360,000 compounds, 1.2% hits | AID 588335; in the data active = inhibition above about 30%;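 also: 0% = DMSO wells and 100% = wells lacking the enzyme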
PriA SSB inh = blocks PriA binding to SSB C-terminal tail; AlphaScreen SSBct-PriA binding, biotinylated peptide; inhibition, % at 33 µM; 430,000 compounds, 0.6% hits; in the data active = inhibition mostly above about 37%, no sharp cut-off; inactive = mostly below about 20%;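 also: plate controls were negative control peptide for no effect and reference peptide for full effect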
Mtb bLac sens = beta-lactam sensitization of Mtb H37Rv; AID 434955; M. tuberculosis H37Rv growth with meropenem, percent inhibition; 330,000 compounds, 0.27% hits; inhibition, % at 25 µM; call rule not given here;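 also: growth measured after seven days incubation then overnight dye step; 0% = bacteria only wells and 100% = bacteria with antibiotic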
UGM FP inh = Mtb UDP-galactopyranose mutase inhibition. purified UGM, fluorescence polarization probe displacement. inhibition, % at 10 µM. 320,000 compounds, 0.06% hits; in the data active = inhibition above about 10%, passing the limit was not always enough
Mtb FBA confirm = confirmation of M. tuberculosis fructose-bisphosphate aldolase inhibitors | shares compounds with FBA Mtb inh | purified M. tuberculosis FBA, fluorescence read-out | inhibition, % at 1 µM | 5,600 compounds, 78% hits;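 also: 0% = vehicle wells and 100% = reference inhibitor wells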
GDH-TPI counter-2 = GDH-TPI inhibition counter-screen for FBA inhibitors | shares compounds with FBA Mtb inh | GDH-TPI coupled enzyme counterscreen, fluorescence | inhibition, % at 1 µM | 5,600 compounds, 81% hits | AID 652141; in the data active = inhibition above about 10%
GDH-TPI dose = inhibits GDH-TPI coupling enzymes in dose response; shares compounds with FBA Mtb inh; GDH-TPI coupled enzyme assay, fluorescence, artifact counterscreen; IC50, µM; 170 compounds, 79% hits; call rule not given here
* marks the source's active call; other numbers are inactive results; . = no result shown; + = active, no number. Rule as the data show it, unless noted: active = inhibition above about 27%; inactive = the rest.

SMILES | Rv3671c inh | FBA Mtb inh | GDH-TPI counter-1 | PriA SSB inh | Mtb bLac sens | UGM FP inh | Mtb FBA confirm | GDH-TPI counter-2 | others
CC(C)(C)C(=O)c1cnc(Nc2ccccc2Cl)s1 | -14 | 1 | 16 | -13 | 23 | 1 | . | .
CNC(=O)c1cccn(Cc2ccc(C(F)(F)F)cc2)c1=O | -7 | 29* | 5 | -13 | -4 | 1 | 68* | 43*
CCOc1cc(S(=O)(=O)NC2CC2)c(OCC)cc1-n1cnnn1 | -6 | 34* | -5 | -9 | -1 | 0 | 184* | 159*
CCOC(=O)N1CCN(S(=O)(=O)c2cc(C)ccc2OCC)CC1 | . | . | . | -10 | . | . | . | .
COc1ccccc1NC(=O)COC(=O)CCc1ccc(S(=O)(=O)N2CCOCC2)cc1 | -6 | 31* | 14 | -8 | 3 | 0 | 162* | 134*
CC1=CC(c2ccc(Cl)cc2)n2nc(NC(=O)CCCC(=O)O)nc2N1 (stereo not drawn) | 4 | 75* | 2 | 1 | -8 | -1 | 59* | 45*
CC(=NNS(=O)(=O)c1ccc(Cl)cc1)c1ccc2c(c1)OCO2 | . | . | . | -11 | . | . | . | .
CCc1c(C)[nH]c2nc3ccccc3n2c1=O | -5 | 21 | 4 | -13 | 4 | 6 | . | .
COc1ccc(S(=O)(=O)NC(C)Cc2cccs2)cc1Cl (stereo not drawn) | . | . | . | -9 | . | . | . | .
CNc1ncnc2c1cnn2-c1ccccc1 | . | . | . | 21 | . | . | . | .
CC(C)(C)c1cc(NC(=O)COC(=O)c2ccccc2O)n(-c2ccccc2)n1 | . | 4 | -4 | . | . | . | . | .
O=c1[nH]c2cc3c(cc2cc1CN(Cc1nnnn1CC1CCCO1)C1CCCCC1)OCO3 (stereo not drawn) | -1 | 57* | 7 | 2 | -15 | 3 | + | +
Nc1ccc2nc3n(c(=O)c2c1)CCC3 | -4 | 110* | 9 | -5 | -11 | -1 | 4 | 1
CC(=O)c1ccc(N2CCc3ccccc3C2)c([N+](=O)[O-])c1 | 1 | 2 | 13 | 18 | -8 | -5 | . | .
O=C(NNC(=O)c1cccn(Cc2cccc(F)c2)c1=O)Nc1ccc(Cl)cc1 | . | . | . | -8 | . | . | . | .
Cc1nc2c(c(C)nn2-c2ccccc2)c(C)c1CCC(=O)Nc1ccc(CN2CCCC2)cc1 | -3 | 30* | 8 | 1 | 77 | 0 | 66* | 49*
Nc1c(C(=O)NCCc2ccccc2)c2nc3ccccc3nc2n1CCN1CCOCC1 | 1 | 27* | 5 | -6 | 99 | 1 | 73* | 53*
COC(=O)c1ccc(C(=O)OC)c(NC(=O)/C=C/C(=O)O)c1 | -9 | 57* | 0 | -2 | -2 | 2 | 52* | 50*
CC1CC(NC(=O)c2cc3c(=O)n4ccccc4nc3n2C)CC(C)(C)C1 (stereo not drawn) | 2 | 72* | 7 | -3 | 3 | 1 | 71* | 62*
COc1ccc(-c2cc(C(F)F)n3ncc(C(=O)N4CCN(C)CC4)c3n2)cc1 | 6 | 30* | 17 | -30 | -3 | 0 | 39* | 34*
COc1ccc(OC)c2sc(N(CCN(C)C)C(=O)/C=C/c3cccc([N+](=O)[O-])c3)nc12 | . | . | . | -4 | . | . | . | .
CC(=O)Nc1cccc2c1C(=O)NC2=O | -3 | 28* | 2 | -8 | -7 | 4 | 54* | 43*
COc1ccc(S(=O)(=O)CCCC(=O)Nc2onc3c2CCC3)cc1 | . | . | . | -15 | . | . | . | .
COc1ccc(OC)c(C=NNC(=O)c2nnn(-c3nonc3N)c2-c2cccs2)c1 | . | . | . | 1 | . | . | . | .
CCOC(=O)C1CCN(C(=O)c2cc3c(OC)c(OC)c(OC)cc3[nH]2)CC1 | 12 | 10 | 3 | 12 | -3 | 1 | . | .
SMILES | Rv3671c inh | FBA Mtb inh | GDH-TPI counter-1 | PriA SSB inh | Mtb bLac sens | UGM FP inh | Mtb FBA confirm | GDH-TPI counter-2 | others
CCOC(=O)c1sc(NC(=O)CN2CCC(c3nc4ccccc4[nH]3)CC2)c(C(=O)OCC)c1C | . | . | . | -4 | . | . | . | .
CN(C)CCCNC(=O)C[C@H]1C[C@H](C(=O)N2CCCCC2)[C@@]2(C)c3[nH]c4cc(-c5ccco5)ccc4c3CCN2C1=O | . | 34* | 19 | 10 | . | . | 41* | 34*
COc1ccc(-c2ccc(C(=O)NCCN(C)C)c3occc23)c(C)c1 | . | 33* | 6 | . | . | . | 33* | 25*
CCOC(=O)c1sc(NC(=O)c2coc3ccccc3c2=O)c(SC#N)c1C | . | . | . | 5 | . | . | . | .
CCOc1cc(/C=N/NC(=O)c2ccccc2-n2cccc2)ccc1O | 3 | -1 | 27 | . | -3 | 1 | . | .
CC(/C=C/C=C/c1ccccc1)=NNC(=O)CNc1ccc(C)cc1 | . | . | . | 3 | . | . | . | .
CC(C)(C)CC(=O)N1CC(n2ccnn2)C1 | . | . | . | -9 | . | . | . | .
CN(C(=O)COC(=O)c1ccccc1NCCO)C1CCS(=O)(=O)C1 (stereo not drawn) | -1 | 103* | 3 | -2 | -5 | 4 | 124* | 93*
COC(=O)c1ccc2c(=O)[nH]c3c(C(=O)OC(C)C)c4nc5ccccc5nc4n3c2c1 | . | . | . | -14 | . | . | . | .
COc1ccc2c(CN3CCN(c4ccccc4OC)CC3)cc(=O)oc2c1 | . | 2 | . | . | . | . | . | .
CCc1cc2c3c(c(=O)oc2cc1OC)CCCC3 | 4 | 67* | 10 | -8 | 20 | -2 | 77* | 53*
N#Cc1nc(COc2ccc(Br)cc2)oc1N1CCCCCC1 | 6 | 2 | 13 | 24 | -7 | 2 | . | .
O=c1oc2ccccc2c2c1ccc1ccccc12 | . | 29* | 14 | -57 | . | . | 51* | 43*
C[C@H](O)[C@@H]1C(=O)N2CCc3c([nH]c4ccccc34)[C@@H]2C[C@@H]1N(C)C(=O)Nc1cc(Cl)cc(Cl)c1 | . | 30* | 19 | . | . | . | + | +
O=C1C=C(N2CCOCC2)c2cccc3cccc1c23 | . | 3 | 21 | . | . | . | . | .
COc1ccc(CSc2ccc(-c3nc4ccccn4c3NCc3ccccc3)cc2OC)cc1 | 2 | 34* | 11 | 0 | -5 | 1 | 31* | 28*
COc1ccc2oc(C(=O)OCC(=O)N(C)C3CCS(=O)(=O)C3)c(C)c2c1 (stereo not drawn) | 0 | 45* | 9 | 33 | -12 | 1 | 73* | 53*
O=C(CCN1C(=O)c2cccc3cccc(c23)C1=O)NCC1CCCO1 (stereo not drawn) | 17 | 34* | 25 | -7 | -8 | -3 | 156* | 97*
COc1ccc(NC(=O)C(Sc2ccccc2)c2ccccc2)c(OC)c1 (stereo not drawn) | -7 | 72* | 0 | -4 | 2 | -1 | 45* | 33*
CCCCOc1ccc(C(O)=C2C(=O)C(=O)N(CCCOC)C2c2ccncc2)cc1 (stereo not drawn) | . | . | . | -15 | . | . | . | .
CC(C)N(C(=O)[C@H]1C[C@H](CC(=O)NCCCn2ccnc2)C(=O)N2CCc3c([nH]c4cc(-c5ccco5)ccc34)[C@]12C)C(C)C | . | 10 | 7 | 11 | . | . | . | .
CCOC(=O)Cc1csc(NC(=O)CSc2nnc(CCc3nc4ccccc4[nH]3)o2)n1 | . | . | . | 3 | . | . | . | .
O=C(NN=Cc1ccncc1)c1cc2ccccc2cc1O | . | . | . | -7 | . | . | . | .

Screening results deposited in PubChem by several laboratories.
